Compound activity as filed in PubChem.
Vif inh = blocks HIV Vif function; HEK293T cells, Vif self-association by quenched fluorescence, imaging, 24 h; inhibition, % at 7.49 µM; hit rate 0.35% among 340,000; in the data active means inhibition above about 50%, passing the limit was not always enough; inconclusive means no clear call, values can overlap the other calls; inactive means below about 31%
Pemphigus Ab inh = blocks pemphigus antibody binding to human desmoglein-3; DSG3-coupled beads, scFv-anti-DSG3-GFP binding, flow cytometry; stronger effect = lower value; binding (percent of control), % at 10 µM; hit rate 0.48% among 310,000; AID 588358; P32926;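 active means binding more than 3 SD below its plate's average and above zero; inconclusive means below that plate limit but binding exactly zero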
Target sequence (P32926 whole entry, looked up): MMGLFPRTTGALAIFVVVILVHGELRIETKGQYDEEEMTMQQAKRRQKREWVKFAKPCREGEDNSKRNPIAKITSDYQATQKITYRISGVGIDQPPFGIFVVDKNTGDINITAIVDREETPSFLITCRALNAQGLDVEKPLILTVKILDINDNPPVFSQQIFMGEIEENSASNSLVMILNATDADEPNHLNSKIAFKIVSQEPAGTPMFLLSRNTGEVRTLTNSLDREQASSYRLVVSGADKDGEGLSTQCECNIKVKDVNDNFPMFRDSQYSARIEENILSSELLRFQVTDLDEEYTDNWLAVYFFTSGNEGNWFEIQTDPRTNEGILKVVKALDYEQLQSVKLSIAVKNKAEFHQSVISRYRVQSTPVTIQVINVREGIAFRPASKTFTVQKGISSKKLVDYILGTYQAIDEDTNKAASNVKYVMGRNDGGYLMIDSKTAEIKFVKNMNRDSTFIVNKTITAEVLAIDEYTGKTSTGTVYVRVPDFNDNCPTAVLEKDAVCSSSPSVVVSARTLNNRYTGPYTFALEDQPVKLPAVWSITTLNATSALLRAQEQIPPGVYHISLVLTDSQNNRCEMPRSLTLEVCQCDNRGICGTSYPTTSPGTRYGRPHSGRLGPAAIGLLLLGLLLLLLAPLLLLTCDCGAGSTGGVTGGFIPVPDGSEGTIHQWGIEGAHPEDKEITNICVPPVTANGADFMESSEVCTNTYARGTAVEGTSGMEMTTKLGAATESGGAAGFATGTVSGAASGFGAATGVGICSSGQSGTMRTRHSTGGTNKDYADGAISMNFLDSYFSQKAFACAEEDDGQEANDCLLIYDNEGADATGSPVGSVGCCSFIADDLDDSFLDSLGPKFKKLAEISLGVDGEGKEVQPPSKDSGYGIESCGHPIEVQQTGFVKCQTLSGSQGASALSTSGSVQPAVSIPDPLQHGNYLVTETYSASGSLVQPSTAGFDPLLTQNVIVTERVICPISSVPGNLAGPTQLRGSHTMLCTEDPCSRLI
ATG4B inhibitor = blocks human ATG4B protease cleavage of LC3 substrate; Q9Y4P1; ATG4B cleavage of LC3-PLA2, NBD-HPC fluorescence, 1 h; inhibition, % at 8.33 µM; hit rate 0.51% among 340,000; in the data active means inhibition above about 40%
N-glyco inh = blocks N-linked glycosylation in D54 reporter cells. D54 ERlucT glycosylation luciferase reporter, 24 h; percent of 100 nM tunicamycin response. reporter increase, % at 12.5 µM. hit rate 0.23% among 360,000. AID 588692;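 active means mean luciferase reporter signal, scaled so untreated is 0 and the glycosylation-blocking control 100, at or above a set limit in every replicate; inconclusive means mean reaches the limit but not every replicate does; inactive means mean below the limit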;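 further: luciferase carries N-glycosylation sites so blocking glycosylation raises the light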
NSD2 HMT inh = inhibitors of human histone methyltransferase NSD2; O96028; NSD2 peptide methylation, AlphaScreen, 120 min; inhibition, % at 12.5 µM; hit rate 0.54% among 310,000; in the data active means inhibition above about 50%
CaV13 ICDI inh = Disruptors of the CACNA1D IQ motif to Ca2+-dependent inactivation inhibitor domain association, primary screening, Förster resonance energy transfer in intact living …; HEK cells, CFP/YFP FRET ICDI-IQ, plate reader, 10 min; percent FRET-ratio fall versus neutral wells; inhibition, % at 12.3 µM; hit rate 0.098% among 340,000;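 active means mean replicate inhibition of at least 30% and at least 1% of replicates passing that level; inconclusive means only one of the two criteria is met; inactive means neither criterion is met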
Alpha artifact = interferes with AlphaScreen signal, flagging NSD2 false positives | shares compounds with NSD2 HMT inh | AC35, µM (series often up to 10 µM) | AID 1053174 | AlphaScreen artifact counterscreen, preloaded methylated H4 peptide | hit rate 9.4% among 1,500; call rule not given here
Of the large screens only hits and unclear results are named; the others gave an inactive call (follow-up assays come after a bar, where shown). Sampled rows, rich in hits. Any-hit rate of the full collection: about 1.9%.

CCN(CC)C1CCN(c2nc3nonc3nc2NCCOC)C1 (stereo not drawn)	NSD2 HMT inh 75.2 | Alpha artifact inactive
CCN(CC)CCCNC1=C(Cl)C(=O)c2ccccc2C1=O	NSD2 HMT inh 112.0 | Alpha artifact inactive
O=C(CC(=O)NCCc1ccccc1)NCCc1ccccc1	NSD2 HMT inh 124 | Alpha artifact inactive
CCN(CC(=O)NCc1ccc(F)cc1)Cc1nc2ccccc2c(=O)[nH]1	none
COc1cc(/C=C/C(=O)OCC(=O)NNC(=O)c2cc(Cl)ccc2OC)ccc1O	NSD2 HMT inh 63 (no result: Vif inh) | Alpha artifact inactive
N#C/C(=C\c1ccncc1)c1nc2ccccc2[nH]1	none (no result: Pemphigus Ab inh)
c1cncc(-c2nc3ccccc3o2)c1	none (no result: Vif inh, CaV13 ICDI inh)
O=c1[nH]nc(Br)c(=O)n1C(c1ccccc1)c1ccccc1	NSD2 HMT inh 51 | Alpha artifact inactive
Cc1nc(COC(=O)c2cc(O)c3ccccc3c2O)cs1	NSD2 HMT inh 78.2 | Alpha artifact inactive
O=C(Cn1c(=O)c2cccn2c2ccccc21)Nc1ccc(F)cc1F	none
CC1CCN(C2=C(NS(=O)(=O)c3ccc(Br)cc3)C(=O)c3ccccc3C2=O)CC1	none
O=[N+]([O-])c1ccc(N/N=C/c2cccs2)nc1	NSD2 HMT inh 52.4 | Alpha artifact inactive
O=C(N/N=C/C=C/c1ccccc1[N+](=O)[O-])c1cccs1	none
Cc1nnc(Sc2cc(NCCO)c([N+](=O)[O-])c3nonc23)s1	NSD2 HMT inh 60.2 | Alpha artifact inactive
c1coc(CNCCCN2CCOCC2)c1	NSD2 HMT inh 56 (no result: Vif inh) | Alpha artifact inactive
COc1cc(/C=N/N2CCN(C3c4ccccc4-c4ccccc43)CC2)cc(OC)c1OC	NSD2 HMT inh 144 | Alpha artifact inactive
C=C(C)CNC(=S)N/N=C\c1ccc2c(c1)OCO2	none
COc1cc(NC(=O)CCn2c(=O)oc3ccccc32)cc(OC)c1OC	NSD2 HMT inh 51 (no result: Pemphigus Ab inh) | Alpha artifact inactive
Cc1nn2c3ccccc3n(CCN3CCCCC3)c2nc1=O	NSD2 HMT inh 110 | Alpha artifact inactive
O=S(=O)(c1cc2ccccc2s1)n1c(CN2CCOCC2)nc2ccccc21	none (no result: Vif inh, Pemphigus Ab inh, ATG4B inhibitor, N-glyco inh, CaV13 ICDI inh)
Cc1nn(-c2ccccc2)cc1/C=N/NC(N)=S	none
Cc1cc(=O)[nH]c(COc2ccccc2)n1	NSD2 HMT inh 55 (no result: Vif inh) | Alpha artifact inactive
CC(C)c1nc2oc3c(NCC4CCCO4)ncnc3c2c2c1COC(C)(C)C2 (stereo not drawn)	NSD2 HMT inh 53.9 | Alpha artifact inactive
CNS(=O)(=O)c1cc(NC(=O)CCCNC(=O)c2ccc(Cl)cc2)ccc1C	NSD2 HMT inh 67.0 | Alpha artifact inactive
COc1ccc(-c2c(C#N)c(N)nc3sc(C(=O)c4ccc(C)cc4)c(N)c23)cc1	none
Cc1ccc(C(=O)NNC(=O)c2cccc(Br)c2)cc1	none (no result: NSD2 HMT inh)
Oc1ccc(C2=Nn3c(nnc3-c3ccco3)SC2)cc1O	Vif inh inconclusive, NSD2 HMT inh 62.4 | Alpha artifact inactive
CC(=O)N1CCN(c2ccc(C(N)=O)cc2[N+](=O)[O-])CC1	none
Cn1c(=O)n(C)c2cc(/C=N/NC(=S)NCc3ccccc3)ccc21	none
COC(=O)c1ccc(CN2C(=O)C(C)ON=C2c2ncccc2C)o1 (stereo not drawn)	none (no result: Pemphigus Ab inh, ATG4B inhibitor, NSD2 HMT inh)
O=C1C(NS(=O)(=O)c2ccccc2)=C(N2CCN(c3ccc(F)cc3)CC2)C(=O)c2ccccc21	none
CN(C)S(=O)(=O)c1cccc(NC(=O)CCCSc2ccccc2)c1	none
CC(=O)N1CCc2cc(Br)cc(S(=O)(=O)NCCCN(C)Cc3ccccc3)c21	NSD2 HMT inh 125 | Alpha artifact inactive
CN(C)c1ccc(C(=O)N2CCNC(=O)C2CC(=O)Nc2ccc(F)cc2)cc1 (stereo not drawn)	none (no result: Pemphigus Ab inh, CaV13 ICDI inh)
COC(=O)c1sc2nc3c(c(-c4cccs4)c2c1N)CCCC3	none
